How the values were obtained:
Details in all cases: Compound Concentration (nM):1000
BRSK2 = system: BRSK2
BTK = system: BTK
BUB1 = system: BUB1
CAMK1B = system: T1, CAMK1B
T1 construct: gene PNCK

CAMK1D = system: CAMK1D
CAMK1G = system: CAMK1G
CAMK1 = system: CAMK1
CAMK2A = system: CAMK2A
CAMK2B = system: CAMK2B
CAMK2D = system: CAMK2D
CAMK2G = system: CAMK2G
CAMK4 = system: CAMK4
CAMKK1 = system: CAMKK1
CAMKK2 = system: CAMKK2
CASK = system: CASK
CDC2L1 = system: T2, CDC2L1
T2 construct: gene CDK11B

CDC2L2 = system: CDC2L2
CDC2L5 = system: T3, CDC2L5
T3 construct: gene CDK13

CDK11 = system: T4, CDK11
T4 construct: gene CDK19

CDK2 = system: CDK2
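Further: KINOMEscan scanMAX binding as percent activity remaining versus control; lower means stronger binding.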

Cl.c1ccc(Cc2nc3ccc(Nc4ncnc5ccccc45)cc3[nH]2)cc1 [GR269666A]
Percent Control (BRSK2): 91% | Percent Control (BTK): 100% | Percent Control (BUB1): 100% | Percent Control (CAMK1B): 89% | Percent Control (CAMK1D): 100% | Percent Control (CAMK1G): 100% | Percent Control (CAMK1): 90% | Percent Control (CAMK2A): 93% | Percent Control (CAMK2B): 99% | Percent Control (CAMK2D): 100% | Percent Control (CAMK2G): 100% | Percent Control (CAMK4): 100% | Percent Control (CAMKK1): 100% | Percent Control (CAMKK2): 100% | Percent Control (CASK): 100% | Percent Control (CDC2L1): 100% | Percent Control (CDC2L2): 100% | Percent Control (CDC2L5): 100% | Percent Control (CDK11): 100% | Percent Control (CDK2): 100%

C/C(Nc1ccc(S(N)(=O)=O)cc1)=C1/C(=O)Nc2ccccc21 [GW335962X]
Percent Control (BRSK2): 81% | Percent Control (BTK): 83% | Percent Control (BUB1): 90% | Percent Control (CAMK1B): 79% | Percent Control (CAMK1D): 83% | Percent Control (CAMK1G): 86% | Percent Control (CAMK1): 52% | Percent Control (CAMK2A): 79% | Percent Control (CAMK2B): 72% | Percent Control (CAMK2D): 100% | Percent Control (CAMK2G): 95% | Percent Control (CAMK4): 100% | Percent Control (CAMKK1): 76% | Percent Control (CAMKK2): 82% | Percent Control (CASK): 87% | Percent Control (CDC2L1): 100% | Percent Control (CDC2L2): 81% | Percent Control (CDC2L5): 65% | Percent Control (CDK11): 100% | Percent Control (CDK2): 87%

COc1ccc2c(-c3ccnc(Nc4cccc(OC(F)(F)F)c4)n3)cnn2n1 [GW810372X]
Percent Control (BRSK2): 77% | Percent Control (BTK): 84% | Percent Control (BUB1): 86% | Percent Control (CAMK1B): 100% | Percent Control (CAMK1D): 100% | Percent Control (CAMK1G): 100% | Percent Control (CAMK1): 100% | Percent Control (CAMK2A): 100% | Percent Control (CAMK2B): 100% | Percent Control (CAMK2D): 100% | Percent Control (CAMK2G): 100% | Percent Control (CAMK4): 100% | Percent Control (CAMKK1): 91% | Percent Control (CAMKK2): 81% | Percent Control (CASK): 96% | Percent Control (CDC2L1): 100% | Percent Control (CDC2L2): 100% | Percent Control (CDC2L5): 100% | Percent Control (CDK11): 100% | Percent Control (CDK2): 100%

CCc1ccc(Oc2nccc(-c3c(-c4ccc(F)cc4)ncn3C3CCNCC3)n2)cc1 [SB-242719]
Percent Control (BRSK2): 100% | Percent Control (BTK): 100% | Percent Control (BUB1): 73% | Percent Control (CAMK1B): 100% | Percent Control (CAMK1D): 86% | Percent Control (CAMK1G): 100% | Percent Control (CAMK1): 90% | Percent Control (CAMK2A): 67% | Percent Control (CAMK2B): 63% | Percent Control (CAMK2D): 100% | Percent Control (CAMK2G): 100% | Percent Control (CAMK4): 100% | Percent Control (CAMKK1): 100% | Percent Control (CAMKK2): 100% | Percent Control (CASK): 83% | Percent Control (CDC2L1): 89% | Percent Control (CDC2L2): 66% | Percent Control (CDC2L5): 100% | Percent Control (CDK11): 95% | Percent Control (CDK2): 100%

COc1cc2ncnc(Nc3ccc4c(cnn4Cc4ccccc4)c3)c2cc1OC.Cl [GW282449A]
Percent Control (BRSK2): 100% | Percent Control (BTK): 40% | Percent Control (BUB1): 100% | Percent Control (CAMK1B): 100% | Percent Control (CAMK1D): 100% | Percent Control (CAMK1G): 100% | Percent Control (CAMK1): 100% | Percent Control (CAMK2A): 100% | Percent Control (CAMK2B): 100% | Percent Control (CAMK2D): 100% | Percent Control (CAMK2G): 100% | Percent Control (CAMK4): 100% | Percent Control (CAMKK1): 100% | Percent Control (CAMKK2): 100% | Percent Control (CASK): 93% | Percent Control (CDC2L1): 100% | Percent Control (CDC2L2): 100% | Percent Control (CDC2L5): 100% | Percent Control (CDK11): 100% | Percent Control (CDK2): 100%

CC(C)COC(=O)c1ccc2c(c1)/C(=C/Nc1ccc(S(N)(=O)=O)cc1)C(=O)N2 [GW416981X]
Percent Control (BRSK2): 88% | Percent Control (BTK): 100% | Percent Control (BUB1): 9.8% | Percent Control (CAMK1B): 92% | Percent Control (CAMK1D): 100% | Percent Control (CAMK1G): 100% | Percent Control (CAMK1): 100% | Percent Control (CAMK2A): 29% | Percent Control (CAMK2B): 71% | Percent Control (CAMK2D): 72% | Percent Control (CAMK2G): 100% | Percent Control (CAMK4): 100% | Percent Control (CAMKK1): 97% | Percent Control (CAMKK2): 100% | Percent Control (CASK): 95% | Percent Control (CDC2L1): 100% | Percent Control (CDC2L2): 100% | Percent Control (CDC2L5): 65% | Percent Control (CDK11): 100% | Percent Control (CDK2): 15%

CCn1c(-c2nonc2N)nc2c(C#CC(C)(C)O)nc(OCCNC)cc21.Cl [GSK949675]
Percent Control (BRSK2): 91% | Percent Control (BTK): 100% | Percent Control (BUB1): 71% | Percent Control (CAMK1B): 100% | Percent Control (CAMK1D): 100% | Percent Control (CAMK1G): 100% | Percent Control (CAMK1): 100% | Percent Control (CAMK2A): 100% | Percent Control (CAMK2B): 100% | Percent Control (CAMK2D): 100% | Percent Control (CAMK2G): 100% | Percent Control (CAMK4): 100% | Percent Control (CAMKK1): 100% | Percent Control (CAMKK2): 100% | Percent Control (CASK): 100% | Percent Control (CDC2L1): 100% | Percent Control (CDC2L2): 100% | Percent Control (CDC2L5): 100% | Percent Control (CDK11): 100% | Percent Control (CDK2): 100%

O=C(Nc1n[nH]c2nc(-c3ccc(O)cc3)c(Br)cc12)C1CC1 [SB-725317]
Percent Control (BRSK2): 47% | Percent Control (BTK): 97% | Percent Control (BUB1): 94% | Percent Control (CAMK1B): 100% | Percent Control (CAMK1D): 100% | Percent Control (CAMK1G): 100% | Percent Control (CAMK1): 100% | Percent Control (CAMK2A): 93% | Percent Control (CAMK2B): 97% | Percent Control (CAMK2D): 100% | Percent Control (CAMK2G): 100% | Percent Control (CAMK4): 100% | Percent Control (CAMKK1): 100% | Percent Control (CAMKK2): 100% | Percent Control (CASK): 100% | Percent Control (CDC2L1): 100% | Percent Control (CDC2L2): 100% | Percent Control (CDC2L5): 90% | Percent Control (CDK11): 100% | Percent Control (CDK2): 51%

COc1ccccc1-c1cc(/C=C2\C(=O)Nc3ncc(Br)cc32)cc(Br)c1O [GW442130X]
Percent Control (BRSK2): 100% | Percent Control (BTK): 99% | Percent Control (BUB1): 73% | Percent Control (CAMK1B): 78% | Percent Control (CAMK1D): 100% | Percent Control (CAMK1G): 100% | Percent Control (CAMK1): 100% | Percent Control (CAMK2A): 85% | Percent Control (CAMK2B): 88% | Percent Control (CAMK2D): 100% | Percent Control (CAMK2G): 100% | Percent Control (CAMK4): 94% | Percent Control (CAMKK1): 100% | Percent Control (CAMKK2): 100% | Percent Control (CASK): 100% | Percent Control (CDC2L1): 100% | Percent Control (CDC2L2): 100% | Percent Control (CDC2L5): 91% | Percent Control (CDK11): 62% | Percent Control (CDK2): 89%

Reference: publication PMC7826789 (International Journal of Molecular Sciences, 2021)
